# Reference: PubChem BioAssay (Tox21)
# Records with an inconclusive call do not appear. A number with no mark means an inactive call. Calls follow the shape of the dose curve; as a rule, active = well fitted activation curve with a large enough effect in the repeat runs; inconclusive = weak or mixed curves; inactive = flat fitted curve, though single readings scatter.
# Assay: A CellTox Green Cytotoxicity Assay to monitor cytotoxicity in HEK293 cells - 8 hour (AID 1224884); also: nearly all actives have a fitted effect of over 35% in size
# Conditions: CellTox Green fluorescence; series mostly up to 76.8 µM; cytotoxicity increase: at the top concentration
# Text: National Center for Advancing Translational Sciences [NCATS]
# NIH Chemical Genomics Center [NCGC]
# U.S. Environmental Protection Agency [EPA]
# National Institutes of Environmental Health Sciences [NIEHS]
# National Toxicology Program [NTP]
# Cell-based models are critical for drug discovery. Determining the natural cytotoxic effects resulting from test compounds is an essential research activity. A CellTox Green Cytotoxicity Assay to monitor cytotoxicity in real time of continues cell culture during 40 hours of the compound treatment was used to screen Tox21 10K library compounds in Hek293 cells. CellTox Green Cytotoxicity Assay is a nonlytic, homogeneous, biofluorescent method to measure cytotoxicity in cell culture after experimental manipulation. The assay system uses a proprietary asymmetric cyanine dye that is excluded from viable cells but preferentially stains the dead cell's DNA. […] Viable cells produce no appreciable increases in fluorescence. Therefore, the fluorescence signal produced by the binding interaction with dead cell DNA is proportional to cytotoxicity.
# The mixture of Hek293 cell suspension and reagents were dispensed at 600cells/6 ul/well in 1536-well tissue culture treated black solid bottom plates using a Multidrop dispenser. After the assay plates were incubated at a 37 C/5% CO2 incubator for 5 hours, 23 nL of compounds dissolved in DMSO, positive and negative controls was transferred to the assay plate by a pintool work station. The plates were incubated at 37 C for 40 hours. The fluorescence intensity were measured at 0h, 8h, 16h, 24h, 32h and 40h time points using ViewLux plate reader during compound treatment.
# % is scaled to controls: 0 for no effect and ±100 for the full control effect.
row,SMILES,cytotoxicity increase
1,O=C(O)c1c(Cl)ccc2cc(Cl)cnc12,-11.1%
2,CC#Cc1cc(C)nc(Nc2ccccc2)n1,-8.36%
3,Cn1c(CCCC(=O)O)nc2cc(N(CCCl)CCCl)ccc21,4.42% [at 35.3 µM]
4,CC(C)(N)Cc1ccccc1Cl,-14.2% [at 35.3 µM]
5,Cc1ccc(Cl)c(O)c1,-2.24% [at 35.3 µM]
6,CCNc1nc(Cl)nc(NC(C)(C)C)n1,2.1%
7,CC(C)(N)Cc1ccc(Cl)cc1,-7.89% [at 35.3 µM]
8,NC1(c2ccccc2)CCCCC1,0.638%
9,C=C(Cl)CSC(=S)N(CC)CC,-1.62%
10,CCCCCCCCBr,-2.04%
11,CCC(=O)OC1(c2ccccc2)CCN(C)CC1,0.59%
12,NNC(N)=O,1.83%
13,CCCCCCCCSC(=O)Oc1cc(Cl)nnc1-c1ccccc1,-7.5%
14,CN(C)CCc1c[nH]c2cccc(OP(=O)(O)O)c12,-16.6%
15,CNC(=O)Oc1ccccc1C(C)C,13%
16,CC(Cc1ccccc1)NCCCCl (stereo not given),-11.7% [at 35.3 µM]
17,CCNP(=S)(OC)O/C(C)=C/C(=O)OC(C)C (stereo not given),7.36%
18,CCCOc1nn(C(=O)NS(=O)(=O)c2ccccc2C(=O)OC)c(=O)n1C,-18.2%
19,CCCC[N+](=O)[O-],-4.86%
20,O=C(CCl)NCO,1.68%

row,SMILES,cytotoxicity increase
1,C[C@H](N)C(=O)c1ccccc1,-6.65%
2,CCCCCCC1CCOC1=O (stereo not given),2.58%
3,O=S1(=O)OCCO1,-3.19%
4,CC(Cc1ccccc1)NCCn1cnc2c1c(=O)n(C)c(=O)n2C (stereo not given),-16.6%
5,C=C(C)[C@H]1CN[C@H](C(=O)O)[C@H]1CC(=O)O,-0.531% [at 35.3 µM]
6,CCOP(=S)(OCC)SCCl,0.285%
7,Nc1c(Cl)c(F)nc(OCC(=O)O)c1Cl,-8.34%
8,COc1cc(CC(C)N)cc(OC)c1OC (stereo not given),-1.51%
9,Clc1nc(Cl)nc(Nc2ccccc2Cl)n1,9.31%
10,COc1cccc([C@@]2(O)CCCC[C@@H]2CN(C)C)c1,3.84% [at 35.3 µM]
11,CCN(CC)CCOC(=O)C(O)(c1ccccc1)c1ccccc1,-2.81% [at 35.3 µM]
12,CCN[C@@H](C)Cc1ccccc1,-10.9%
13,N#CC(Br)(Br)C(N)=O,-11.8%
14,[O-][Br+2]([O-])O,-9.22% [at 35.3 µM]
15,C[C@@H](N)[C@@H](O)c1ccccc1,-2.53% [at 35.3 µM]
16,CCOC1Oc2ccc(OS(C)(=O)=O)cc2C1(C)C (stereo not given),-9.12%
17,O=C/C=C/c1ccco1,-0.261%
18,COc1ccccc1OC,6.22%
19,C=CCc1cc(OC)c2c(c1)OCO2,22.2%
20,CC(C)N(Cc1ccccc1)C(=O)C(C)(C)C,-2.28%
